Only some compounds are listed: those with a hit (about 0.91% of all), similar ones and a draw of the others.
TRb-SRC2 inh – qHTS for Inhibitors of the Interaction of Thyroid Hormone Receptor and Steroid Receptor Coregulator 2; Thyroid hormone receptor beta (Homo sapiens), P10828; TRbeta-SRC2 peptide binding, fluorescence polarization; receptor liganded with 1 µM T3; Potency, µM (series often up to 106 µM), for inactives: top-dose activity change, negative = inhibition, actives largely listed as inhibitors; 280,000 compounds, 0.065% hits;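 also: plate controls were bound peptide for no effect and peptide without receptor for full effect; nearly all actives have a fitted effect of over 50% in size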
Target sequence (P10828 whole entry, looked up): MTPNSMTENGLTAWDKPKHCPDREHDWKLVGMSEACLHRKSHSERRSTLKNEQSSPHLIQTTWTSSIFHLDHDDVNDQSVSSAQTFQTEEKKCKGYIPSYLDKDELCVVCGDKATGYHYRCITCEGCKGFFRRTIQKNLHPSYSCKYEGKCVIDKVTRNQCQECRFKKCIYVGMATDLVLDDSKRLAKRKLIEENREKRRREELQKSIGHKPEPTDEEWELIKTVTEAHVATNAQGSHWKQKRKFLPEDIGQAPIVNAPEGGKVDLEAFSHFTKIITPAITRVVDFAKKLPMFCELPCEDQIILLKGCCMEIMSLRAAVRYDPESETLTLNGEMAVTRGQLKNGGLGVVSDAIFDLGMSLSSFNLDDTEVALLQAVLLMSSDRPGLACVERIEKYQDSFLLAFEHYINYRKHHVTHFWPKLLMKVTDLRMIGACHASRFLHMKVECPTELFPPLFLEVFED
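Read-out is fluorescence polarization (555 nm excitation, 632 nm emission) of a Texas Red SRC2 coactivator peptide; loss of signal reflects blocked binding to human TRb ligand-binding domain in the presence of 1 uM T3.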
BLM inh – qHTS Assay for Inhibitors of Bloom's syndrome helicase (BLM). RecQ-like DNA helicase BLM (Homo sapiens), P54132. recombinant BLM DNA unwinding, fluorescence dequenching. Potency, µM (titrated, usually from 56.1 µM), for the others: at the highest dose activity change, negative = inhibition, usual class: inhibitors. 350,000 compounds, 0.2% hits. AID 2528, 2010;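 also: plate controls were vehicle for no effect and no enzyme for full effect; nearly all actives have a fitted effect of over 35% in size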
RECQ1 inh-1 – qHTS Assay for Inhibitors of RecQ-Like Dna Helicase 1 (RECQ1); RECQ1 DNA unwinding, red fluorescence kinetic read; Potency, µM (doses to about 57.3 µM), for the others: at the top dose activity, negative = inhibition, most hits filed as inhibitors; 240,000 compounds, 0.54% hits; AID 2549, 2010;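 also: plate controls were vehicle for no effect and no enzyme for full effect; nearly all actives have a fitted effect of over 30% in size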
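50 nM RECQ1T1 preincubated 15 min with compound in Tris pH 8.0 buffer with MgCl2, DTT, Tween-20 and 2.5 ug/ml poly(dI-dC); started with 200 nM TAMRA/BHQ-2 forked duplex and 2 mM ATP. Unwinding read as fluorescence (525/598 nm), two reads 2 h apart.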
TR SRC2 fluor cs – Total Fluorescence Counterscreen for Inhibitors of the Interaction of Thyroid Hormone Receptor and Steroid Receptor Coregulator 2 | TRb/SRC2 Texas Red total fluorescence interference | Potency, µM (doses to about 106 µM), for inactives: at the highest dose fluorescence change, negative = quenching | 280,000 compounds, 0.29% hits | AID 1479, 2009; active = well fitted curve in either direction with a large enough effect; inconclusive = small, poorly fitted or top-dose-only effect
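Human TRβ ligand-binding domain (0.6 uM) and Texas Red SRC2 peptide (20 nM) in Tris buffer with 1 uM T3 and 5% DMSO were incubated with pinned compound for 5 hr at ambient temperature. Total fluorescence was computed as S + 2P (555/632 nm).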
APEX1 inh – qHTS Assay for Inhibitors of the Human Apurinic/apyrimidinic Endonuclease 1 (APE1); DNA repair nuclease/redox regulator APEX1 (Homo sapiens), P27695; AID 2517, 2012; 350,000 compounds, 0.35% hits; Potency, µM (highest dose often 65.8 µM), for inactives: at the top dose activity change, negative = inhibition, usual class: inhibitors; recombinant APE1, TAMRA/BHQ-2 abasic DNA cleavage fluorescence;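 also: plate controls were vehicle for no effect and reference inhibitor for full effect; nearly all actives have a fitted effect of over 55% in size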
Target sequence (P27695 whole entry, looked up): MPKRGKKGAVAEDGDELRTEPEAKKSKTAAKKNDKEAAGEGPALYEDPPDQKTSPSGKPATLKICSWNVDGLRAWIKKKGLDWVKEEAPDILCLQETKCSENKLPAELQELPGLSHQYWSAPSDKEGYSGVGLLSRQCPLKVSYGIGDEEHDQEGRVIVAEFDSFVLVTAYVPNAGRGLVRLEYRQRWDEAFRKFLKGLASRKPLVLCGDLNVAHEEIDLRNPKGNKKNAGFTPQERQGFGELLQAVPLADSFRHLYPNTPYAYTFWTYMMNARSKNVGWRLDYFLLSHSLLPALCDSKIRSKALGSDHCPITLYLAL
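Measures dequenching upon AP-site incision of a 5'-TAMRA/3'-BHQ-2 THF-containing duplex, 50 nM; human APE1 0.75 nM after 15 min room-temperature exposure to compound; kinetic three-point read at one-minute spacing.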
WRN helicase inh – qHTS for Inhibitors of WRN Helicase | Bifunctional 3'-5' exonuclease/ATP-dependent helicase WRN (Homo sapiens), Q14191 | 360,000 compounds, 0.46% hits | Potency, µM (titrated, usually from 114 µM), without a hit: at the highest dose activity change, negative = inhibition, most hits filed as inhibitors | WRN helicase unwinding, fluorescent forked duplex, kinetic; also: nearly all actives have a fitted effect of over 55% in size
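Enzyme (20 nM final) and test compound sit together 15 min at room temperature before substrate addition. Substrate is a single-forked duplex oligonucleotide (100 nM) labelled with fluorophore and quencher, with 2 mM ATP; helicase unwinding raises red fluorescence, read kinetically.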
RECQ1 inh conf – Confirmation qHTS Assay for Inhibitors of RecQ-Like Dna Helicase 1 (RECQ1); shares compounds with RECQ1 inh-1; AID 2708, 2010; RECQ1 helicase DNA unwinding, fluorescence; Potency, µM (titrated, usually from 229 µM), inactives show at the top dose activity change, negative = inhibition, most hits filed as inhibitors; 610 compounds, 28% hits; also: nearly all actives have a fitted effect of over 45% in size
ADP FP counter – Counterscreen for RECQ1 Inhibitors: ADP Fluorescence Polarization Displacement Assay. shares compounds with RECQ1 inh-1. ADP fluorescence polarization displacement counterscreen. Potency, µM (series often up to 228 µM), inactives show top-dose activity change, negative = inhibition, most hits filed as inhibitors. 530 compounds, 27% hits; also: nearly all actives have a fitted effect of over 45% in size
RECQ1 inh-2 – Confirmation qHTS Assay for Inhibitors of RecQ-Like Dna Helicase 1 (RECQ1) - Round 2 Cherry Picks | shares compounds with RECQ1 inh-1 | recombinant RECQ1 DNA unwinding, red fluorescence | Potency, µM (titrated, usually from 119 µM), inactives show at the top dose activity, negative = inhibition, usual class: inhibitors | 1,100 compounds, 15% hits | AID 504841, 2011; also: nearly all actives have a fitted effect of over 50% in size
* hit, by the source's call; i = inactive; ? = inconclusive; / = no result given; [ ] = dose if it differs, or a comment. Unless noted, calls follow the shape of the dose curve; as a rule, active = well fitted curve in the direction sought with a large enough effect; inconclusive = small, poorly fitted or top-dose-only effect, or another doubt; inactive = no such curve, though single readings can be large; an effect the other way counts as inactive or inconclusive. Unless noted, % is scaled to controls: 0 for no effect and ±100 for the full control effect; potency is read from the fitted curve at half-maximal effect.

SMILES | TRb-SRC2 inh | BLM inh | RECQ1 inh-1 | TR SRC2 fluor cs | APEX1 inh | WRN helicase inh | RECQ1 inh-2 | others
COC(=O)Nc1ccc(S(=O)(=O)N2CCCC(C(=O)Nc3cccnc3)C2)cc1 (stereo unspecified) | 0% | 1% | -3% | -1% | 0% | 7% | / | RECQ1 inh conf=9%;ADP FP counter=10%
O=C(O)c1c2c(nc3ccc(Cl)cc13)CCC2 | -3% | -4% | 28µM* | 0% | ? | -3%[11.6 µM] | -25%
Cc1cc2c(c(=O)o1)C(c1ccc([N+](=O)[O-])o1)C(C#N)=C(N)O2 (stereo unspecified) | -11% | -1% | 22µM* | 28% | 8.9µM* | ? | -19%
CC(N=C1CC(C)(C)CC(=O)/C1=C(/O)CCCN1C(=O)c2ccccc2C1=O)C(=O)O (stereo unspecified) | -1% | 1% | -1% | -2% | -5% | 4% | / | RECQ1 inh conf=11%;ADP FP counter=?
COc1cc(/C=C\C(=O)O)cc(S(=O)(=O)N2CCCCCC2)c1OC | / | -1% | / | / | 4% | 3% | /
COc1ccc(/C=N/NC(=O)c2nn(-c3ccccc3)c(=O)c3c(N)scc23)cc1 | 5% | -10% | 25µM* | -20% | ? | -15%[57.1 µM] | / | RECQ1 inh conf=22%[114 µM];ADP FP counter=?
COc1cccc(=O)c2c(C)n(-c3ccc(C(=O)O)cc3)c(C)c12 | -3% | 2% | ? | 3% | ? | ? | ?
COc1ccc(C2CC(=O)c3c(O)cc(O)cc3O2)cc1O (stereo unspecified) | 4% | 0% | -10% | -2% | -2% | -6% | /
O=C(C1CC1)N1CCN=C1SCc1ccc(F)cc1 | -7% | -8% | -9% | -2% | 0% | 2% | /
COC(=O)c1ccc(-c2csc(NC(=O)c3ccc(S(=O)(=O)N4CCc5ccccc5C4)cc3)n2)cc1 | -7% | -2% | 2% | -1% | -1% | -8% | / | RECQ1 inh conf=8%;ADP FP counter=16%
Cn1c(=O)c2c(-c3ccc(Cl)cc3)ccnc2n(C)c1=O | -3% | -3% | / | 2% | / | / | /
COc1ccc(OCC(=O)Nc2nc3ccc(NC(C)=O)cc3s2)cc1 | -2% | -25% | ? | -4% | 6% | -28% | ?
Cc1ccc(S(=O)(=O)c2cc3c(=O)n4ccccc4nc3n(Cc3ccco3)c2=N)cc1 | -5% | -5% | 14µM* | -30% | ? | -24% | ?
Cc1ccc(CNS(=O)(=O)c2ccc3c(c2)CCN3C(=O)CCCC(=O)O)cc1 | -8% | 2% | i | -1% | -11% | -31% | / | RECQ1 inh conf=14%;ADP FP counter=-8%
CC(C)(C)c1n[nH]c(=O)n(N)c1=O | -4%[201 µM] | / | / | 2%[201 µM] | / | / | /
CC(C(=O)N(C)C1CCS(=O)(=O)C1)N1C(=O)/C(=C/c2ccco2)SC1=S (stereo unspecified) | / | -10% | / | / | -2% | -26% | /
COc1ccc(OC)c(-c2c3cc(O)c(=O)cc-3oc3cc(O)c(O)cc23)c1 | 25µM* | 28µM* | 35µM* | 45µM*[fluorescent] | 32µM* | 79µM* | 40µM*
CCCCC1=CC2=CC(=O)C(C)(OC(=O)C3CCCC3)C(=O)C2=CO1 (stereo unspecified) | 0% | 0% | ? | 2% | 1% | ? | 79µM*
COc1ccc(S(=O)(=O)Nc2ccccc2C(=O)Nc2nc(-c3ccc(F)cc3)cs2)cc1OC | 6%[53 µM] | -8% | ? | -5%[53 µM] | -6% | -34%[57.1 µM] | ?
COC(=O)C1=CN(Cc2ccc(OC)cc2)C=C(C(=O)OC)C1c1cccs1 | 3% | -14% | -21% | -1% | ? | -13% | /
O=C(CSc1nnc(-c2cccc(S(=O)(=O)N3CCCC3)c2)n1-c1ccccc1)Nc1ccccc1 | / | / | / | / | 17% | / | /
Cc1ccc(C(=O)COC(=O)COc2ccccc2C)cc1 | / | -3% | / | / | 53% | -23% | /
CC(C)(C)C(=O)OCCNc1nc(-c2ccccc2)nc2ccccc12 | 3% | -7% | 7.9µM* | 0% | 11% | -5% | -17% | RECQ1 inh conf=2%[114 µM]
Cc1ccc(S(=O)(=O)Nc2ccc(N3CCCCC3)cc2)cc1 | 1% | -7% | ? | 2% | 5% | -15% | -8%
C=C1C=C(C(F)F)n2ncc(C(=O)Nc3ccccc3OCC)c2N1 | / | / | / | / | 58% | / | /
SMILES | TRb-SRC2 inh | BLM inh | RECQ1 inh-1 | TR SRC2 fluor cs | APEX1 inh | WRN helicase inh | RECQ1 inh-2 | others
O=C(COC(=O)C1CC2CCCC(C1)C2=O)NNC(=O)c1ccccc1Br (stereo unspecified) | / | / | / | / | 18% | -16% | /
C[C@H](NC(=O)c1nc[nH]c1C(=O)N[C@@H](Cc1ccccc1)C(=O)OCc1ccccc1)c1ccccc1 | 3% | -15% | 40µM* | -1% | -7% | -6% | -24%
O=C(O)CCc1ccc(-c2ccc(Br)cc2)n1CC(=O)O | -25% | -15% | 32µM* | -1% | -9% | -12%[57.1 µM] | ?
CCOCC(=O)Nc1cccc(-c2nc3cccnc3s2)c1C | -5% | -5% | i | -3% | -7% | 3% | /
Cc1nc2ccc(N=NC3=C(O)CCCC3=O)cc2s1 | 1% | -8% | 1µM* | -5% | -5% | -2% | / | RECQ1 inh conf=22%[114 µM];ADP FP counter=-7%[91.9 µM]
O=C(Cn1cnc2cc([N+](=O)[O-])ccc2c1=O)NC(c1ccccc1)c1ccccc1 | -1% | -7% | ? | -1% | 12% | 4% | -5%

Screens: PubChem, National Center for Advancing Translational Sciences (NCATS)
